Assay [1] is described as follows: antimalarial activity against Dd2 strain (AID 2302;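 active means growth inhibition above 50% at the single 2 µM test dose, taken to imply half-maximal potency below 2 µM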;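 further: 0% = DMSO untreated growth and 100% = chloroquine plus artemisinin killed control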). The settings on record: P. falciparum Dd2 in RBCs, LDH growth readout, 72 h; at 2 µM; hits give high values.
The nature of assay [2]: HepG2 cytotoxicity, primary screen, cytotoxicity control for P. falciparum antimalarial project, cell-based, ATP luminescence (AID 2303;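 active means inhibition above 50%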;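 further: 0% = DMSO wells and 100% = digitonin-killed cells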). The settings on record: HepG2 viability, 24-48 h, at 10 µM, hits give high values.
The target in assay [3] is L-lactate dehydrogenase (Plasmodium falciparum (isolate CDC / Honduras)) (UniProt Q27743). Kind of assay: PfLDH activity inhibition – cell lysate, 3D7 strain, counter-screen for P. falciparum growth inhibition project (AID 2304).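 Further: 0% = vehicle and 100% = reference inhibitor.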 The note with it: P. falciparum 3D7 crude extract, LDH APAD/NBT absorbance; at 2 µM; hits give high values. Background: The purpose of a counterscreen is to sort out artefacts and off-target activity.

A short description of assay [4]: inhibition of 3D7 malaria parasite growth – strain 3D7 (AID 2306).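 Further: 0% = DMSO wells and 100% = chloroquine plus artemisinin control wells.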 The note with it: P. falciparum 3D7 erythrocytic growth, LDH absorbance, 72 h; at 2 µM; hits give high values.
For assay [5], the target named is Calcium-dependent protein kinase 1 (Plasmodium falciparum (isolate 3D7)) (UniProt P62344). Kind of assay: PfCDPK1 kinase inhibitors, biochemical, TCAMS library (AID 1159585; cut-off not given, nearly all actives have IC50 up to about 0.98 µM;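 further: inhibitors leave more ATP so luminescence rises with inhibition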). The settings on record: recombinant PfCDPK1, Kinase-Glo ATP depletion luminescence. Background: Kinase-Glo measures the ATP left after a reaction by luminescence.
For assay [6], the target named is Plasmodium falciparum protein kinase 6 (PK6, PF3D7_1337100) (UniProt Q8IDW1). Kind of assay: PfPK6 kinase inhibitors, biochemical, TCAMS library (AID 1159586). The settings on record: recombinant PfPK6, Kinase-Glo ATP depletion luminescence.
Assay [7] deals with Protein kinase 7 (PK7), Plasmodium falciparum 3D7 (PF3D7_0213400) (UniProt Q7YTF7). Nature of the assay: inhibition of Plasmodium PK7 catalytic activity – biochemical, TCAMS antimalarial set, Kinase-Glo luminescence (AID 1159587). The settings on record: recombinant PfPK7, Kinase-Glo ATP depletion luminescence.
Assay [8] deals with Calcium-dependent protein kinase 4 (Plasmodium falciparum (isolate 3D7)) (UniProt Q8IBS5). Nature of the assay: PfCDPK4 kinase inhibitors, biochemical, TCAMS library (AID 1159588; cut-off not given, nearly all actives have IC50 up to about 0.91 µM). The note with it: recombinant PfCDPK4, Kinase-Glo ATP depletion luminescence.

The structures appear in SMILES notation. A number with no mark means an inactive call. For some of these results: Measured potencies and affinities stand elsewhere. Calls of active or inactive are those of the source. Unless noted, how the calls were made is not given here.

Calcium-dependent protein kinase 1 (Plasmodium falciparum (isolate 3D7)), sequence (P62344 whole entry, looked up): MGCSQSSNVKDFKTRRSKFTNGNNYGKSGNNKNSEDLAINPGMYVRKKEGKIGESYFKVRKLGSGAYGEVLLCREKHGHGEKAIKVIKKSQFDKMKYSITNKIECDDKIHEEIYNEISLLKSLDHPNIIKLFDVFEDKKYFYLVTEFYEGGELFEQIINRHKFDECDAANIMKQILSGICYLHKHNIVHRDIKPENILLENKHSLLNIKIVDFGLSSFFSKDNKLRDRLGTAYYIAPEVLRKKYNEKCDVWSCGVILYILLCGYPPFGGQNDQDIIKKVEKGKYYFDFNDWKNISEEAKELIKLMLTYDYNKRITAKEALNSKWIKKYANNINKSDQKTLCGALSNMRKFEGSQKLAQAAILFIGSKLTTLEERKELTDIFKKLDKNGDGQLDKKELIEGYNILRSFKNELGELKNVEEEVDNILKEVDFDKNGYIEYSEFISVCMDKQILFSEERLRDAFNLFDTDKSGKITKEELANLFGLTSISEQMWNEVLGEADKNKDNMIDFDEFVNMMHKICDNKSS
Protein kinase 7 (PK7), Plasmodium falciparum 3D7 (PF3D7_0213400), sequence (Q7YTF7 1-343): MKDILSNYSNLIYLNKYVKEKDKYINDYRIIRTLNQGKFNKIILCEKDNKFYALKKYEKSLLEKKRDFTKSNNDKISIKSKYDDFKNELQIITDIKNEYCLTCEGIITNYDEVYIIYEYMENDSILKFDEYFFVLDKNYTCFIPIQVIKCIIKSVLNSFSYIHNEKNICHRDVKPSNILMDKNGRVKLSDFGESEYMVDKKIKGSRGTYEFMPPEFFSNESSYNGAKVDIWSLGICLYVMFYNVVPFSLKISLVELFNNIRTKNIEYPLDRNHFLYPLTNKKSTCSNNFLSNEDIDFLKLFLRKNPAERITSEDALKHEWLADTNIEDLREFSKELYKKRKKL
Plasmodium falciparum protein kinase 6 (PK6, PF3D7_1337100), sequence (Q8IDW1 1-305): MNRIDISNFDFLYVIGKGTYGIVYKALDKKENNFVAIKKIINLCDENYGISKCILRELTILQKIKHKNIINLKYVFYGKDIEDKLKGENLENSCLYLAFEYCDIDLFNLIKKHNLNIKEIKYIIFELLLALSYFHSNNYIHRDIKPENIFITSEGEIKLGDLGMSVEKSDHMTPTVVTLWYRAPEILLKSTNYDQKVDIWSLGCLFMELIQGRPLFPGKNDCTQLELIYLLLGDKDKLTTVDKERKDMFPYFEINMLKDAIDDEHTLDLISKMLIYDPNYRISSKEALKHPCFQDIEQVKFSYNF
Calcium-dependent protein kinase 4 (Plasmodium falciparum (isolate 3D7)), sequence (Q8IBS5 whole entry, looked up): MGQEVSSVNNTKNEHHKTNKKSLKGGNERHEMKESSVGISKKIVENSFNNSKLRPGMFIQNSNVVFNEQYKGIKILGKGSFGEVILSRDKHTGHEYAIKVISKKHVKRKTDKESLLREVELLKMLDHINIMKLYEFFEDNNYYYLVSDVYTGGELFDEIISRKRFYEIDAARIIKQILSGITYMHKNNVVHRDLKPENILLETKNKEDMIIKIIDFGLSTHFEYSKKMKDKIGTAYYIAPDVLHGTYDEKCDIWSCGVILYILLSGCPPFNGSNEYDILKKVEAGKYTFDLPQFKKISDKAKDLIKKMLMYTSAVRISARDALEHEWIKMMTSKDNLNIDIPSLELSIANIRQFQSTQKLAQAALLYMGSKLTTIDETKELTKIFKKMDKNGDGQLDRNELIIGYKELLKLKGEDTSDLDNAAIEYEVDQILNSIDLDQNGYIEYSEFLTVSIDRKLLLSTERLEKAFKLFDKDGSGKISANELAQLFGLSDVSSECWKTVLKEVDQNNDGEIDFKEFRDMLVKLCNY
L-lactate dehydrogenase (Plasmodium falciparum (isolate CDC / Honduras)), sequence (Q27743 whole entry, looked up): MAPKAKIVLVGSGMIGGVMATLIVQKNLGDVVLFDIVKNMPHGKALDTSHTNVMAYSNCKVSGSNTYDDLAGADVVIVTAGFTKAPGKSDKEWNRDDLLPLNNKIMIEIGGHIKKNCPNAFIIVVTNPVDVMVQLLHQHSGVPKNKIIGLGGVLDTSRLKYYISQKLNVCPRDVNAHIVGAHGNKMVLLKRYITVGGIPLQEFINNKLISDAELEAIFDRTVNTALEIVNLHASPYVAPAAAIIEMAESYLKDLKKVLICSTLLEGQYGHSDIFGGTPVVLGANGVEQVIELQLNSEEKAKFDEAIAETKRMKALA

As usually defined, the inhibition is the drop in the measured response relative to a control, in per cent. Take `COc1cccc2c1CCN(CCN1CCC(NC(=O)c3ccc(-c4cccc(Cl)c4Cl)cc3)CC1)C2`: the results for the growth inhibition in assay [1] and in assay [4] were 38% and 100% (active), respectively. For the same molecule, the inhibition in assay [2] is 47%; in assay [3], -1%. Also, the outcome in assay [5], in assay [6], in assay [7] and in assay [8] was inactive.

`COc1ccc2ncc(F)c(CCN3C[C@H](CNCc4cc(C#N)c5c(c4)OCCO5)[C@H](O)C3)c2n1`: the growth inhibition in assay [1] is 64% (active); in assay [4], 100% (active). Also, the values for the inhibition in assay [2] and in assay [3] were 7% and -5%, respectively. The outcome in assay [5], in assay [6], in assay [7] and in assay [8] was inactive.

For the molecule `NCC1CCCN1Cc1ccc(-c2ccc(-c3nc4ccc(C(F)(F)F)cc4[nH]3)cc2)cc1` (stereo not given), the growth inhibition in assay [1] is 98% (active); in assay [4] it was 101% (active). The results for the inhibition in assay [2] and in assay [3] were 35% and 3%, respectively. Further, the result in assay [5], in assay [6], in assay [7] and in assay [8] was inactive.

Consider `Cn1c(=O)c2cc(C(=O)NCCCN3CCCCCC3)sc2c2ccccc21`, for which the growth inhibition in assay [1] and in assay [4] was 99% (active) each time. In addition, the inhibition is 32% in assay [2] and 0% in assay [3]. Moreover, the outcome in assay [5], in assay [6], in assay [7] and in assay [8] was inactive.

Turning to `O=C(/C=C/c1ccc(Cl)c(Cl)c1)NCCCCCN1CCC(c2c[nH]c3cc(O)ccc23)CC1`, the growth inhibition in assay [1] was 2%; in assay [4] it was 101% (active). For the same molecule, the inhibition in assay [2] was 32%; in assay [3], 3%. Moreover, the outcome in assay [5], in assay [6], in assay [7] and in assay [8] was inactive.

For `CCCCCC(C)C(C)c1cc(O)c2c(c1)OC(C)(C)CC2(O)c1ccccn1` (stereo not given), the growth inhibition in assay [1] was 3%; in assay [4], 98% (active). For the same molecule, the values for the inhibition in assay [2] and in assay [3] were -2% and -5%, respectively. For the same molecule, the result in assay [5], in assay [6], in assay [7] and in assay [8] was inactive.

For the molecule `COc1ccc(-c2nc3c(N)nc(N)nc3nc2-c2ccccc2Cl)cc1` (tested in a mixture with another compound), the growth inhibition in assay [1] is -1%; in assay [4], 93% (active). In addition, the values for the inhibition in assay [2] and in assay [3] were 45% and -2%, respectively. Moreover, the result in assay [5], in assay [6], in assay [7] and in assay [8] was inactive.

On to `COc1ccc2nccc(N3CCC(O)(CCNCc4ccc5c(n4)NC(=O)CS5)CC3)c2n1`, for which the growth inhibition in assay [1] is 21%; in assay [4], 99% (active). For the same molecule, the results for the inhibition in assay [2] and in assay [3] were 10% and 0%, respectively. Further, the result in assay [5], in assay [6], in assay [7] and in assay [8] was inactive.

With `Cc1ccc(CN(Cc2ccc(C(=O)N(C)C)cc2)Cc2ccc3c(c2)OCCO3)cc1C`, the growth inhibition was 87% (active) in assay [1] and 91% (active) in assay [4]. Further, the inhibition was 10% in assay [2] and 0% in assay [3]. Further, the outcome in assay [5], in assay [6], in assay [7] and in assay [8] was inactive.

On to `CN(CCCN(C)c1cc(NC(=O)c2ccc(F)cc2)ccn1)Cc1cccc(O)c1`, for which the growth inhibition was 0% in assay [1] and 90% (active) in assay [4]. For the same molecule, the values for the inhibition in assay [2] and in assay [3] were 2% and 1%, respectively. The result in assay [5], in assay [6], in assay [7] and in assay [8] was inactive.

On to `CC(=O)Nc1ccc(OCCCN(Cc2ccccc2OC(F)(F)F)c2ccc(C(F)(F)F)c(C#N)c2)c(Cl)c1`, for which the growth inhibition is 80% (active) in assay [1] and 91% (active) in assay [4]. Moreover, the inhibition in assay [2] is 5%; in assay [3], 0%. Further, the outcome in assay [5], in assay [6], in assay [7] and in assay [8] was inactive.

For `O=C(/C=C/c1ccc(Cl)c(Cl)c1)N1CCC(CNCc2cccc3cc[nH]c23)CC1`, the growth inhibition was 14% in assay [1] and 85% (active) in assay [4]. In addition, the inhibition in assay [2] was 1%; in assay [3], -2%. For the same molecule, the outcome in assay [5], in assay [6], in assay [7] and in assay [8] was inactive.

Turning to `CC1(C)N=C(N)N=C(N)N1OCc1cccc(C#N)c1`, the growth inhibition was 2% in assay [1] and 94% (active) in assay [4]. Further, the inhibition was 57% (active) in assay [2] and 5% in assay [3]. Further, the result in assay [5], in assay [6], in assay [7] and in assay [8] was inactive.

For `C=C[C@]1(C)C[C@@H](OC(=O)NC(=O)CCCS(=O)(=O)c2nnc(C)s2)[C@]2(C)[C@H](C)CC[C@]3(CCC(=O)[C@H]32)[C@@H](C)[C@@H]1O`, the values for the growth inhibition in assay [1] and in assay [4] were 97% (active) and 94% (active), respectively. For the same molecule, the inhibition in assay [2] is -9%; in assay [3], -7%. For the same molecule, the result in assay [5], in assay [6], in assay [7] and in assay [8] was inactive.

Take `CC(C)(CC1CCCCC1)NC(=O)[C@H](CC1CCCCC1)Nc1ccc(C#N)c2ccccc12`: the growth inhibition is 52% (active) in assay [1] and 98% (active) in assay [4]. Moreover, the inhibition is 14% in assay [2] and -2% in assay [3]. The outcome in assay [5], in assay [6], in assay [7] and in assay [8] was inactive.

Take `CCOc1c(CNCCCNc2cc(=O)c3ccccc3[nH]2)cc(I)cc1OC`: the values for the growth inhibition in assay [1] and in assay [4] were 6% and 91% (active), respectively. Besides, the inhibition in assay [2] was -4%; in assay [3], 2%. The outcome in assay [5], in assay [6], in assay [7] and in assay [8] was inactive.

For `O=C(NCCN1CCCC1)c1cc(-c2ccc(Cl)c(O)c2)c(-c2ccncc2)o1`, the growth inhibition was -5% in assay [1] and 92% (active) in assay [4]. For the same molecule, the inhibition was -23% in assay [2] and 0% in assay [3]. For the same molecule, the result in assay [5], in assay [6], in assay [7] and in assay [8] was inactive.

With `Cc1[nH]c(-c2ccc(F)cc2)cc1C(=O)NC1CCN(Cc2ccccc2)CC1`, the growth inhibition was 9% in assay [1] and 84% (active) in assay [4]. Also, the inhibition in assay [2] is 6%; in assay [3], -2%. For the same molecule, the result in assay [5], in assay [6], in assay [7] and in assay [8] was inactive.

As for `O=C(/C=C/c1ccc(Cl)c(Cl)c1)NCC(CCCN1CCC(c2c[nH]c3ccccc23)CC1)c1ccccc1` (stereo not given), the growth inhibition in assay [1] was 46%; in assay [4] it was 100% (active). Besides, the results for the inhibition in assay [2] and in assay [3] were 98% (active) and 3%, respectively. In addition, the result in assay [5], in assay [6], in assay [7] and in assay [8] was inactive.

Regarding `COc1cccc(-c2ccc3c(-c4ccc(F)cc4)cnc(N)c3c2)c1`, the results for the growth inhibition in assay [1] and in assay [4] were 70% (active) and 100% (active), respectively. Besides, the inhibition is 27% in assay [2] and -2% in assay [3]. For the same molecule, the outcome in assay [5], in assay [6], in assay [7] and in assay [8] was inactive.

Source of the values: PubChem BioAssay.
